# Compound activity from PubChem BioAssay.
# An excerpt weighted towards active compounds, which were near 3.6% of everything screened.
# MazEF act = activators of E. coli MazEF toxin-antitoxin RNase, primary screen, biochemical, fluorescence, uHTS. actives 0.32% (n = 350,000). FAM/BHQ RNA-DNA oligo cleavage fluorescence, 5 h. Endoribonuclease toxin MazF (Escherichia coli (strain K12)), P0AE70. activation, % at 20 µM; in the data active means activation above about 50%
# Target sequence (P0AE70 whole entry, looked up): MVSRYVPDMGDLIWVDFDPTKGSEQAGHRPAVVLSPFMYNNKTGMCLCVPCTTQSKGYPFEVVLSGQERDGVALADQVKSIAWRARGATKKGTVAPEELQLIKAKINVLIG
# BoNT A protease = BoNT/A light chain protease inhibitors, primary screen, biochemical, flow cytometry, MLPCN library | Botulinum neurotoxin type A light chain protease (Clostridium botulinum A str. ATCC 3502) | multiplex microsphere protease substrate cleavage | inhibition, % at 10 µM | actives 0.17% (n = 360,000) | AID 588499, 2011; in the data active means inhibition above about 30%; inconclusive means no clear call, values can overlap the other calls; further: plate controls were buffer without enzyme for full effect and enzyme alone for no effect
# Anthrax LF inh2 = Bacillus anthracis LF protease inhibitors, primary screen, biochemical, multiplex microsphere, MLPCN library; inhibition, % at 10 µM; AID 588501, 2011; multiplex microsphere protease cleavage assay; actives 0.12% (n = 360,000); Lethal factor (Bacillus anthracis), P15917; in the data active means inhibition above about 30%; inconclusive means no clear call, values can overlap the other calls; further: plate controls were buffer without enzyme for full effect and enzyme alone for no effect
# Bead autofluor = compound fluorescence in toxin protease inhibitor counterscreen | fluorescence intensity (no concentration beside the values) | actives 3.1% (n = 360,000) | compound autofluorescence counterscreen, microsphere flow cytometry; stronger effect = higher value | AID 624483; in the data active means fluorescence intensity above about 16000; inconclusive means no clear call, values can overlap the other calls
# BoNT F protease = BoNT/F light chain protease inhibitors, primary screen, biochemical, flow cytometry, MLPCN library. Botulinum neurotoxin type F light chain protease (Clostridium botulinum). Multiplex microsphere protease cleavage assay. inhibition, % at 10 µM. actives 0.22% (n = 360,000). AID 588497, 2011; in the data active means inhibition above about 35%, passing the limit was not always enough; inconclusive means no clear call, values can overlap the other calls; further: plate controls were buffer without enzyme for full effect and enzyme alone for no effect
# BoNT-A LC CP1 = BoNT/A light chain protease inhibitors, confirmation, biochemical, flow cytometry, cherry pick 1 | shares compounds with BoNT F protease | multiplex microsphere protease assay | inhibition, % at 10 µM | actives 3% (n = 720) | AID 602139, 2011; in the data active means inhibition above about 32%
# BoNTF LC inh 1 = BoNT/F light chain protease inhibitors, confirmation, biochemical, flow cytometry, cherry pick 1; inhibition, % at 10 µM; AID 602140, 2011; 720 tested, under 10 active; multiplex microsphere protease cleavage assay; shares compounds with BoNT F protease
# Anthrax LF CP1 = Bacillus anthracis LF protease inhibitors, confirmation, biochemical, multiplex microsphere, cherry pick 1. shares compounds with BoNT F protease. multiplex microsphere protease cleavage assay. inhibition, % at 10 µM. 720 tested, under 10 active
# * marks the source's active call; other numbers are inactive results; u = inconclusive; x = no result given. Unless noted, how the calls were made is not given here.
SMILES,MazEF act,BoNT A protease,Anthrax LF inh2,Bead autofluor,BoNT F protease,BoNT-A LC CP1,BoNTF LC inh 1,Anthrax LF CP1
Cc1ccccc1Cn1nc(C)c(NC(=O)c2cc3nc(-c4ccco4)cc(C(F)(F)F)n3n2)c1C,10,0,4,3240,2,1,-1,-1
Cc1cc(SCC#N)nc2ccccc12,-8,0,-2,3080,-1,x,x,x
Cc1ccc2nc3c(cc2c1)c(NC(=O)C(C)(C)C)nn3CC(C)C,-10,2,49*,2974,15,1,2,0
Cn1ccnc1C(O)c1cc(C(C)(C)C)c(O)c(C(C)(C)C)c1 (centres undefined),4,25,32*,6965,14,4,0,2
Cc1cc(C)c(C(=O)CC(=O)c2ccccc2Cl)c(O)c1,5,-1,-2,3372,24,x,x,x
COc1ccccc1N1CCN(S(=O)(=O)c2ccc(F)cc2)CC1,-17,1,-8,15571,4,x,x,x
CCC(=O)N1c2ccccc2NC2=C(C(=O)CCC2)C1c1ccccc1 (centres undefined),5,-1,-3,8244,-9,x,x,x
C[C@H](CO)N1C[C@H](C)[C@@H](CN(C)C(=O)NC2CCCCC2)Oc2c(NC(=O)C3CCCCC3)cccc2C1=O,3,0,-5,3325,1,x,x,x
COCCNC(=O)C1(C)CCCN(Cc2csc(-c3ccc(Cl)cc3)n2)C1 (centres undefined),x,0,0,3691,-6,x,x,x
CCn1c(=O)n(CC)c2cc(S(N)(=O)=O)c(C)cc21,11,8,7,7485,44*,1,-3,-3
COc1ccc(-c2cnc(C(O)c3ccc(CN4CCCCC4)cc3)[nH]2)cc1 (centres undefined),x,0,-4,3254,-4,x,x,x
COc1ccc(OC)c(-c2nc3cc4ccccc4cc3nc2-c2ccccc2)c1,-1,62*,22,2721,17,34*,7,26
Cc1ccccc1NC(=O)c1cccnc1,4,3,10,3631,66*,0,-1,1
C=CCOc1c(Br)cc(CNCCCN2CCOCC2)cc1OC,8,0,45*,2985,-3,0,-6,-1
Nc1cc2c(cc1Cl)-c1ccccc1C2=NO,10,0,-5,3160,-4,x,x,x
Cc1nn(CC(=O)NCCc2cccs2)c(=O)c2cc3ccccc3n12,5,38*,34*,5756,3,-2,-2,-7
CN1C(=O)C(=Cc2cn(CC(=O)N3CCCC3)c3ccccc23)C(=O)N(C)C1=O,-5,-2,-4,4764,0,x,x,x
COc1ccc(-c2nnc(SCC(=O)Nc3ccc(C(=O)O)cc3)n2-c2ccc(Cl)cc2)cc1,6,0,28,3869,10,0,0,-2
OC(CNC1CCCCC1)CON=C1CCSc2c(Cl)cccc21 (centres undefined),25,0,-6,3685,-15,x,x,x
CCCCc1ccc(Nc2nc(CCC)cc(=O)[nH]2)cc1,3,0,0,2387,-7,x,x,x
COc1ccccc1-c1ccc(SCc2ccccc2)nn1,1,32*,25,4296,6,6,-12,2
CC(C)c1ccccc1NC(=O)CSc1n[nH]c(=O)n1C1CC1,1,-4,-2,6424,-10,x,x,x
CCOc1ccc(CCN2C(=O)C(=O)N([C@@H](Cc3ccccc3)CN3CCC[C@H]3CN3C(=O)C(=O)NC[C@@H]3Cc3ccccc3)C[C@@H]2CC(C)C)cc1,x,0,-9,4521,10,x,x,x
COc1ccc(C(=O)NCCn2ccc3ccccc32)cc1OC,-29,14,23,5089,12,0,0,-2
O=C(COc1ccc(S(=O)(=O)NCc2ccccc2)cc1Cl)NCc1ccccn1,5,13,22,2862,68*,2,-4,-1
COc1ccc(-c2cn3c(C)c(C(=O)Nc4ccncc4)sc3n2)cc1,16,0,-6,5751,-5,x,x,x
COc1ccc(S(=O)(=O)N2CCSC2C)cc1C (centres undefined),6,-2,20,3569,44*,-1,-5,-5
